Screening results deposited in PubChem by several laboratories.
Compounds with a hit are over-represented: about 2.4% of the library has one in this group of screens.
CRFBP-R2 agonist: agonists of CRF-BP/CRF-R2 complex, primary screen, cell-based, HEK293, calcium dye fluorescence, uHTS | hit rate 0.46% among 350,000 | CRF-binding protein / CRF receptor 2 complex (human) | calcium dye fluorescence (FLIPR); percent of saturating CRF peptide response | activation, % at 13.2 µM;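 active = activation of at least 50%, plus an integration ratio under a set limit after plate pattern correction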
TMEM16A inh: TMEM16A chloride channel inhibitors, primary screen, cell-based, HTS | Anoctamin-1 (Mus musculus), Q8BHY3 | HEK293 TMEM16A/YFP iodide influx fluorescence, ionomycin | hit rate 1.2% among 310,000 | normalized B-score (activity score, 25-100; higher = stronger inhibition) at 10 µM;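 active = ratio plate-corrected score three or more library SD toward inhibition, starting fluorescence score within five deviations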;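 note: score derived from kinetic fluorescence span divided by baseline fluorescence per well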
Cardiac RTF inh: cardiac RTF calcium sensitivity inhibitors, primary screen, biochemical, IANBD-TnC fluorescence, EC70 calcium; Troponin I, cardiac muscle (Homo sapiens) + Troponin T, cardiac muscle (Homo sapiens) + …; IANBD-labeled cardiac RTF, Ca2+ fluorescence; AID 493244, 2011; inhibition, % at 7.15 µM; hit rate 0.12% among 340,000;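 active = inhibition above the mean inhibition of all tested compounds plus 3 SD, cut at about 17% in these data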;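 note: assay run at fixed EC70 calcium of 1.6 mM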
CRFR2-BP antag: antagonists of CRF-BP/CRF-R2 complex, primary screen, cell-based, HEK293, calcium dye fluorescence, uHTS. inhibition, % at 11.8 µM. CRF-induced calcium fluorescence. hit rate 0.59% among 350,000;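 active = inhibition of the ligand-induced calcium signal above about 50% at the single tested concentration, limit read from the data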
ANO1 activ: TMEM16A chloride channel activators or potentiators, primary screen, cell-based, HTS; Anoctamin-1 (Mus musculus), Q8BHY3; HEK293 TMEM16A/YFP-H148Q/I152L, iodide quench fluorescence; stronger effect = lower value; B-score at 10 µM; hit rate 0.3% among 340,000;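 active = fluorescence-ratio B-score plate-corrected deviation score at least 3 library SD below zero, with starting fluorescence score within 5 deviations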;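 note: channel opened by trigger with iodide after compound preincubation; score built on the fluorescence ratio of max minus min over baseline; more negative score means more quench and so TMEM16A activation or potentiation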
cardiac RTF act: cardiac RTF calcium sensitivity activators, primary screen, biochemical, IANBD-TnC fluorescence, EC20 calcium. Troponin I, cardiac muscle (Homo sapiens) + Troponin T, cardiac muscle (Homo sapiens) + …. IANBD-labeled TnC RTF fluorescence at EC20 calcium; 0% EC20 calcium, 100% full calcium. AID 493008, 2010. hit rate 0.24% among 340,000. activation, % at 7.2 µM;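 active = activation above the mean over all tested compounds plus 3 SD, cut at about 30% in these data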;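 note: rise in fluorescence read as greater calcium sensitivity of cardiac thin filaments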
Large screens that a line does not name were inactive.

COc1ccc(C(CC(=O)O)c2ccc3c(c2)OCO3)cc1 (configuration not stated)	CRFR2-BP antag 94
Cc1nn(S(=O)(=O)c2cccc([N+](=O)[O-])c2)c(C)c1Br	none
COc1ccc(CNC(=O)C2(c3ccc(Cl)cc3)CC2)cc1	CRFR2-BP antag 61
Cc1cccc(C2(c3cccc(C)c3)CC2C(=O)Nc2ccc([N+](=O)[O-])cc2O)c1 (configuration not stated)	TMEM16A inh 100
COc1ccc(N2CCN(C3CCCCC3NS(=O)(=O)c3ccc(Cl)cc3)CC2)cc1 (configuration not stated)	CRFBP-R2 agonist 70
CN(CCOc1ccc(Cl)cc1)C(=O)C1CCN(C(=O)c2ccc(Cl)cc2)CC1	CRFR2-BP antag 120
S=c1[nH]cc(-c2ccc(Cl)cc2)n1Cc1ccccc1	none
CC(C)(C)n1nnnc1C(c1ccc(F)cc1)N(Cc1ccc(F)cc1)Cc1ccco1 (configuration not stated)	ANO1 activ -5.1
Fc1ccccc1CSc1nnnn1-c1ccc2c(c1)OCO2	CRFR2-BP antag 57
CCCCn1c(NC(=O)c2ccccc2Cl)c(C#N)c2nc3ccccc3nc21	TMEM16A inh 100
COc1ccc(C2=NN(C(=O)CCCC(=O)O)C(c3cn(-c4ccccc4)nc3-c3ccccc3)C2)cc1 (configuration not stated)	none
O=C(CN1C(=O)c2ccccc2C1=O)Nc1cccc2cccnc12	none
Cc1cccc(NC(=O)Cc2ccc(NC3=NC4CS(=O)(=O)CC4S3)cc2)c1 (configuration not stated)	CRFR2-BP antag 60
NC(=O)c1ccc(NCc2ccco2)c([N+](=O)[O-])c1	CRFR2-BP antag 71
CC(Oc1ccccc1)C(=O)Nc1ccc(NC(=O)c2ccccc2)cc1 (configuration not stated)	none
COc1ccc2c(c1)c(CC(=O)Nc1cccc(S(N)(=O)=O)c1)c(C)n2C(=O)c1ccc(Cl)cc1	none
Cc1ccc(C(C)C)c(OCC(=O)N2CCN(c3ncccn3)CC2)c1	none (no result: TMEM16A inh)
O=C(CCNS(=O)(=O)c1ccc(Br)cc1)NC1CCC(O)CC1 (configuration not stated)	none (no result: TMEM16A inh)
CC1C=CCC2C(=O)N(c3cccc(C(=O)Nc4ccc(Br)cc4)c3)C(=O)C12 (configuration not stated)	TMEM16A inh 25
O=C1Nc2ccccc2/C1=C/c1cnc(-c2ccccc2)[nH]1	cardiac RTF act 36
Cc1cc(/C=C(/C#N)c2nc3ccccc3[nH]2)c(C)n1-c1ccccc1C(=O)O	none
NC(=O)N/N=C/c1c(O)ccc2oc3c(c12)CCCC3	none
O=S(=O)(c1ccc2oc(=S)[nH]c2c1)N1CCCCC1	none
Cc1ccc(C(=O)OCC(=O)c2cc(C)n(CC3CCCO3)c2C)cc1 (configuration not stated)	CRFR2-BP antag 79
O=[N+]([O-])c1ccc(N/N=C/C=C/c2ccco2)cc1	CRFBP-R2 agonist 95
Cc1ccc(CN2CCSc3ccc(C(=O)N4CCN(c5ncccn5)CC4)cc32)cc1	CRFR2-BP antag 62
O=C(CN1C(=O)S/C(=C\C=C\c2ccccc2)C1=O)Nc1ccccc1C(=O)O	none
CCCNC(=O)c1cc(S(=O)(=O)N2CCCCC2)c[nH]1	ANO1 activ -8.3
Cc1nn(-c2ccccc2)c(Cl)c1/C=N/NC(=O)c1ccccc1NS(=O)(=O)c1cccs1	TMEM16A inh 100
COc1ccc(NC(=O)NS(=O)(=O)c2ccc(C)cc2)cn1	ANO1 activ -7.5, cardiac RTF act 348
CC(=O)Nc1ccc(NC(=O)C(C)OC(=O)C2CCCCC2)cc1 (configuration not stated)	CRFR2-BP antag 52 (no result: TMEM16A inh)
Clc1cccc(Cl)c1/C=C/c1nc2ccccc2[nH]1	TMEM16A inh 25
COc1cc(OC)c(NC(=O)c2cc3ccccc3cc2O)cc1Cl	cardiac RTF act 32 (no result: TMEM16A inh)
Nc1nc2n(n1)C(c1cccc(Br)c1)CC(c1ccc(F)cc1)N2 (configuration not stated)	CRFBP-R2 agonist 54
COc1cc(/C=C2\C(=N)N3N=C(N4CCOCC4)SC3=NC2=O)ccc1OC(=O)c1ccccc1	TMEM16A inh 100
COc1ccc(/C=C/c2cccc[n+]2C)c(O)c1	none
Cc1ccsc1C(=O)NN=C1CCCCCC1	none
O=C(N[C@H]1CC1c1ccccc1)c1ccc([N+](=O)[O-])cc1 (some centres not stated)	none
Cc1cc2n(n1)C(c1cn(-c3ccccc3)nc1C)Nc1ccccc1-2 (configuration not stated)	none
Cc1ccc2nc(SCC(=O)N3CCOCC3)[nH]c2c1	CRFR2-BP antag 78
Cc1ccc(NC(=O)c2ccc(C)cc2)cc1	none
Nc1c(C(=O)C2CC2)sc2nc(-c3ccccc3)cc(C(F)(F)F)c12	CRFBP-R2 agonist 237.8
Cn1c(Sc2ccc(Br)cc2)c(C=O)c2ccccc21	TMEM16A inh 100
CNC(=O)c1ccccc1Sc1ccccc1C#N	none
CCCNC(=O)/C(=C/c1cn(S(=O)(=O)N(C)C)c2ccccc12)NC(=O)c1ccc(OC)cc1	CRFBP-R2 agonist 78
C=CCC[C@H](Cc1ccc(F)cc1)C(=O)OC[C@H](Cc1c[nH]c2ccccc12)NC(=O)[C@@H](CC=C)CC(=O)NCCO	CRFBP-R2 agonist 60 (no result: TMEM16A inh)
CN1/C(=C\C(=O)COC(=O)Cn2nnc(-c3ccccc3)n2)C(C)(C)c2ccccc21	TMEM16A inh 25
COc1ccccc1NC(=O)CSc1nnc(COc2ccc(Cl)cc2)n1Cc1ccco1	none
COC(=O)C1=NN(C(=O)c2ccc(Cl)cc2)C(O)(c2ccccc2)C1 (configuration not stated)	CRFBP-R2 agonist 72
O=C(Nc1ccccc1)c1ccc(NCCc2ccccc2)c([N+](=O)[O-])c1	cardiac RTF act 96
COc1ccc(N2CCCn3c2nc2c3c(=O)n(CCc3ccccc3)c(=O)n2C)cc1	ANO1 activ -5
COc1cccc(C2(c3cccc(OC)c3)CC2C(=O)Nc2ccc(F)cc2)c1 (configuration not stated)	none
CCN(CC)C(=O)CSC(Nc1ccc(F)cc1)=C(C#N)C#N	none
Cc1ccc(N(CC(=O)NC2CCCCC2)C(=O)CNC(=O)c2ccco2)c(C)c1	none
Nc1nc(-c2ccccc2)c(N=Nc2cccc3ccccc23)s1	none
